In PubChem BioAssay (Tox21):
Several values for one entry are separate records, joined by “and”; a condition that tells them apart may be missing. Equal entries are not always repeated. Records with an inconclusive call do not appear. Entries that show only a call come without a potency. The source holds several records for some structures; these can differ, active in one and inactive in another. Activity calls are given as the source filed them. Unless noted, calls come from the whole dose curve.

How the values were obtained:
[1] = Nuclear factor erythroid 2-related factor 2/antioxidant responsive element (Nrf2/ARE) small molecule agonists: qHTS cell viability counter screen in human keratinocytes (AID 1919968; active = well fitted curve in the direction sought with a large enough effect in the repeat runs; an effect the other way counts as inactive or inconclusive; note: nearly all actives have a fitted effect of over 55% in size; note: potency is the fitted concentration of half-maximal effect)
Summary of the method: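 Seed 1,500 KeratinoSens cells per well, then incubate 5 h at 37 C/5% CO2. Add compounds in DMSO and incubate 23 h. Add CellTiter-Fluor, wait 1 h and read fluorescence.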

[2] = Nuclear factor erythroid 2-related factor 2/antioxidant responsive element (Nrf2/ARE) small molecule agonists: luciferase reporter gene qHTS assay in human keratinocytes (AID 1919969); note: nearly all actives have a fitted effect of over 35% in size; note: potency is the fitted concentration of half-maximal effect
[3] = biological target: Gonadotropin-releasing hormone receptor (Homo sapiens) (UniProt P30968); assay: Human gonadotropin-releasing hormone receptor (GnRHR) small molecule agonists, calcium flux assay in GnRHR-HEK293 cells (AID 1920063); note: nearly all actives have a fitted effect of over 35% in size
Summary of the method: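 Cells: HEK293 stably expressing human GnRHR. Steps: overnight (18 h) culture, 1 h calcium dye loading at 37 C, compound addition, kinetic fluorescence read at 480/540 nm. Each compound tested at 15 concentrations in triplicate.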

[4] = biological target: KiSS-1 receptor (Homo sapiens) (UniProt Q969F8); assay: Human kisspeptin (KISS1R) small molecule agonists, calcium flux assay in KISS1R-HEK293 cells (AID 1920064; active = well fitted curve in the direction sought with a large enough effect in the repeat runs; an effect the other way counts as inactive or inconclusive)
Summary of the method: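 Cells plated and incubated 18 h; dye added, 1 h at 37 C; compounds in DMSO pinned in; signal read at 480/540 nm every second for 3 min. Each compound tested at 15 concentrations in triplicate.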

[5] = G protein-coupled receptor (GPCR) small molecule agonists, calcium flux assay: HEK293 wild type cell line counter screen (AID 1920065)
Summary of the method: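 Counter-screen of the Tox21 10K library for non-specific calcium release: dye-loaded cells received compounds in DMSO and were monitored by kinetic fluorescence (480/540 nm, 3 min). Fifteen concentrations, run in triplicate.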

[6] = p53 small molecule agonists, cell-based qHTS assay with rat liver microsomes (AID 1963578)
Summary of the method: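 Quantitative HTS of the Tox21 10K library: p53RE-bla cells, rat liver microsomes plus NADPH at 0.5 mg/mL final each, 16 h at 37 C, beta-lactamase fluorescence detection.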

[7] = p53 small molecule agonists, cell-based qHTS assay with human liver microsomes: qHTS cell viability counter screen (AID 1963579); note: nearly all actives have a fitted effect of over 45% in size; note: potency is the fitted concentration of half-maximal effect
Summary of the method: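 Viability of p53RE-bla cells is measured as CellTiter-Glo luminescence following a 16 h, 37 C incubation with compound, liver microsomes from human donors and NADPH.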

[8] = p53 small molecule agonists, cell-based qHTS assay with rat liver microsomes: qHTS cell viability counter screen (AID 1963580); note: nearly all actives have a fitted effect of over 45% in size; note: potency is the fitted concentration of half-maximal effect
Summary of the method: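 p53RE-bla HCT-116 cells were exposed 16 h at 37 C to compounds with rat liver microsomes (0.5 mg/mL) and NADPH (0.5 mg/mL). Viability was measured in the same wells as ATP content by CellTiter-Glo luminescence.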

[9] = p53 small molecule agonists, cell-based qHTS assay: qHTS cell viability counter screen (AID 1963581); note: nearly all actives have a fitted effect of over 45% in size; note: potency is the fitted concentration of half-maximal effect
Summary of the method: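 Cells: HCT-116 with p53 response element-driven beta-lactamase. Treatment: 16 h, 37 C, compounds in DMSO. Read: CellTiter-Glo luminescence after 30 min RT.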

[10] = p53 small molecule agonists, cell-based qHTS assay (AID 1963582; active = well fitted activation curve with a large enough effect in the signal ratio in the repeat runs, not every such curve was filed as active; the % refers to the signal ratio)
Summary of the method: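 Quantitative HTS in p53RE-bla cells: after a 5 h settling period, compounds delivered in DMSO were left on cells for 16 h at 37 C, and reporter induction was measured as fluorescence following 2 h substrate loading.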

[11] = biological target: 5-hydroxytryptamine receptor 2A (Homo sapiens) (UniProt P28223); assay: 5-hydroxytryptamine receptor 2A (HTR2A) small molecule agonists, cell-based qHTS assay (AID 1963587); note: nearly all actives have a fitted effect of over 30% in size
Summary of the method: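 CHO cells stably expressing human HTR2A, plated 18 h, loaded with calcium dye 1 h at 37 C. Agonist mode: compounds added and intracellular calcium fluorescence recorded kinetically for 2 min at 1 sec intervals.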

[12] = biological target: Muscarinic acetylcholine receptor M1 (Homo sapiens) (UniProt P11229); assay: Cholinergic receptor muscarinic 1 (CHRM1) small molecule antagonists, cell-based qHTS assay (AID 1963588); note: nearly all actives have a fitted effect of over 40% in size; note: potency is the fitted concentration of half-maximal effect
Summary of the method: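 CHRM1-CHO calcium-flux assay, antagonist mode. Cells were seeded 18 h, dye-loaded 1 h at 37 C and given compound for 5 min at RT, then acetylcholine was added at 50nM. FDSS fluorescence was read 3 min; 15 concentrations, three runs.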

[13] = biological target: Muscarinic acetylcholine receptor M1 (Homo sapiens) (UniProt P11229); assay: Cholinergic receptor muscarinic 1 (CHRM1) small molecule agonists, cell-based qHTS assay (AID 1963589); note: nearly all actives have a fitted effect of over 35% in size
Summary of the method: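 Agonist-mode qHTS in CHO cells stably carrying human muscarinic M1. Intracellular calcium is tracked by fluorescence every second after compound transfer; each compound runs at 15 concentrations in three independent runs.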

[14] = cAMP Responsive Elements (CRE) small molecule agonists, cell-based qHTS assay (AID 1963590)
Summary of the method: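 Agonist mode qHTS in CRE-bla HEK 293T cells: compounds dosed from DMSO for 3 h at 37 C/5% CO2, followed by LiveBLAzer B/G FRET substrate for 2 h at room temperature.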

[15] = cAMP Responsive Elements (CRE) small molecule antagonists, cell-based qHTS assay (AID 1963591; active = well fitted inhibition curve with a large enough effect in the signal ratio in the repeat runs, not every such curve was filed as active; the % refers to the signal ratio)
Summary of the method: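 Antagonist mode: test compounds are co-incubated with the adenylyl cyclase activator NKH477 (0.25 uM final) on CRE-bla HEK293T cells for 3 h at 37 °C, followed by LiveBLAzer substrate loading.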

[16] = biological target: Beta-2 adrenergic receptor (Homo sapiens) (UniProt P07550); assay: Adrenergic beta2 receptor (ADRB2) small molecule antagonists, cell-based qHTS assay (AID 1963592); note: series mostly up to about 92 µM; nearly all actives have a fitted effect of over 50% in size
Summary of the method: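 Cells (CHO, stable ADRB2 overexpression) incubated 18-20hr at 37C; compounds added from DMSO; agonist mix (1nM isoproterenol, 100uM IBMX, 25uM Ro-20-1724) added; 0.5hr RT; d2-cAMP and anti-cAMP-cryptate added; 1hr RT; 665/615 nm read.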

[17] = biological target: D(2) dopamine receptor (Homo sapiens) (UniProt P14416); assay: Dopamine D2 receptor (DRD2) small molecule agonists, cell-based qHTS assay (AID 1963594); note: nearly all actives have a fitted effect of over 35% in size
Summary of the method: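 HEK293 cells stably expressing human DRD2, pre-treated with PDE inhibitor Ro20-1724 (0.1 mM final) and compound 10 min at room temperature, then stimulated with NKH477 (200nM […]) for 30 min. cAMP read by HTRF (665/620 nm).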

[18] = biological target: D(2) dopamine receptor (Homo sapiens) (UniProt P14416); assay: Dopamine D2 receptor (DRD2) small molecule antagonists, cell-based qHTS assay (AID 1963595; active = well fitted inhibition curve with a large enough effect in the signal ratio in the repeat runs, with a control signal flat; the % refers to the signal ratio; note: potency is the fitted concentration of half-maximal effect)
Summary of the method: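 HTRF cAMP read-out at 665 and 620 nm emission (340 nm excitation). Antagonist mode: compounds were tested against 12 nM quinpirole in DRD2-HEK293 cells, with 200 nM NKH477 raising cAMP and 0.1 mM Ro20-1724 blocking its breakdown.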

[19] = biological target: Beta-2 adrenergic receptor (Homo sapiens) (UniProt P07550); assay: Adrenergic beta2 receptor (ADRB2) small molecule agonists, cell-based qHTS assay (AID 1963593);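 note: CHO cells stably overexpressing human ADRB2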
Summary of the method: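 CHO cells stably over-expressing ADRB2 were plated overnight at 37C, then dosed with compounds plus a stimulation mix containing 100uM IBMX and 25uM Ro-20-1724 for 0.5hr at room temperature. cAMP was measured by HTRF competition, 1hr.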

[20] = biological target: 5-hydroxytryptamine receptor 2A (Homo sapiens) (UniProt P28223); assay: 5-hydroxytryptamine receptor 2A (HTR2A) small molecule antagonists, cell-based qHTS assay (AID 1963586); note: nearly all actives have a fitted effect of over 45% in size; note: potency is the fitted concentration of half-maximal effect
Summary of the method: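 Antagonist-mode intracellular calcium assay: DOI (4 nM) added after 5 min compound pre-incubation at room temperature to dye-loaded HTR2A-CHO cells. Fluorescence followed for 3 min, sampled every second.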

Gonadotropin-releasing hormone receptor (Homo sapiens), sequence (P30968 whole entry, looked up): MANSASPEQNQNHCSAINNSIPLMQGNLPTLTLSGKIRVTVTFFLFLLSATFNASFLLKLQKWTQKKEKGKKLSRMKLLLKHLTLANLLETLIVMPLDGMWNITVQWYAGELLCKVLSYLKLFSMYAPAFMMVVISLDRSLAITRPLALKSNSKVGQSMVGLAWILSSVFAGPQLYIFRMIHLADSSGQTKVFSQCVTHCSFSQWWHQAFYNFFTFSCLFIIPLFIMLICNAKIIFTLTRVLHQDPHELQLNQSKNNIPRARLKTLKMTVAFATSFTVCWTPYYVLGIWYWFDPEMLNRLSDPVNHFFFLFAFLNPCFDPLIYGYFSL
Beta-2 adrenergic receptor (Homo sapiens), sequence (P07550 whole entry, looked up): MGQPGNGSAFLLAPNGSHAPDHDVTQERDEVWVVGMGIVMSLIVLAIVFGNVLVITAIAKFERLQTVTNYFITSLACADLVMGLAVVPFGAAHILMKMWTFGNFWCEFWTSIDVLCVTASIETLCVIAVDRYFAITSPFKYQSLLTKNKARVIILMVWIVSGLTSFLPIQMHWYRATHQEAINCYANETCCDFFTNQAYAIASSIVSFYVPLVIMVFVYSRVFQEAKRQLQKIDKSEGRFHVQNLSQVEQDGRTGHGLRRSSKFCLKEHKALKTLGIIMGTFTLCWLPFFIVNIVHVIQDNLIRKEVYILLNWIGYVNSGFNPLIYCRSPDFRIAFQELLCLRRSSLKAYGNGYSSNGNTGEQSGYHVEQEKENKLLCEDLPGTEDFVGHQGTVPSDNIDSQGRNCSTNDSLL
D(2) dopamine receptor (Homo sapiens), sequence (P14416 whole entry, looked up): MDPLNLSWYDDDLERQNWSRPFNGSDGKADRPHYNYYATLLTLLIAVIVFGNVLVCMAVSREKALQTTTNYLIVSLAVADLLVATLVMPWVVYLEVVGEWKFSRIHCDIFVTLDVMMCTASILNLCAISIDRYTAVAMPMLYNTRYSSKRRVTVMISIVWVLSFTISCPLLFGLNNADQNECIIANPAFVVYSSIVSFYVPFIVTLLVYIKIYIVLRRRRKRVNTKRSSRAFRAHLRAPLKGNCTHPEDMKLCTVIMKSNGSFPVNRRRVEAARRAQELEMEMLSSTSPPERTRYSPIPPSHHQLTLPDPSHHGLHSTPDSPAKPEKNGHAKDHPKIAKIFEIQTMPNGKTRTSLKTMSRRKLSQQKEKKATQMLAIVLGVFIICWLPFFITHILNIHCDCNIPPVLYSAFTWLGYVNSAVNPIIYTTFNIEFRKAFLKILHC
5-hydroxytryptamine receptor 2A (Homo sapiens), sequence (P28223 whole entry, looked up): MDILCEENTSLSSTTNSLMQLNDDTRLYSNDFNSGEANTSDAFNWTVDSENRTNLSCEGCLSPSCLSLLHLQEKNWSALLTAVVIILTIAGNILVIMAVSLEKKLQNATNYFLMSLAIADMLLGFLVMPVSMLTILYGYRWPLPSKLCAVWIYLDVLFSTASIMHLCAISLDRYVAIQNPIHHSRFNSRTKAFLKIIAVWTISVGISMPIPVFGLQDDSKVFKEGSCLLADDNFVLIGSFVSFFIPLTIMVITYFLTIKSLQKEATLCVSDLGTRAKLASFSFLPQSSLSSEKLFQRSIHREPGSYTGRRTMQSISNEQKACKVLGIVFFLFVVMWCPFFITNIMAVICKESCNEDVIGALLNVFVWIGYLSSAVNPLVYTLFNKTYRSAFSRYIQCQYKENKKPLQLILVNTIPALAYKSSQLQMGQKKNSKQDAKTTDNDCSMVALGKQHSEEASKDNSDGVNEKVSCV
KiSS-1 receptor (Homo sapiens), sequence (Q969F8 whole entry, looked up): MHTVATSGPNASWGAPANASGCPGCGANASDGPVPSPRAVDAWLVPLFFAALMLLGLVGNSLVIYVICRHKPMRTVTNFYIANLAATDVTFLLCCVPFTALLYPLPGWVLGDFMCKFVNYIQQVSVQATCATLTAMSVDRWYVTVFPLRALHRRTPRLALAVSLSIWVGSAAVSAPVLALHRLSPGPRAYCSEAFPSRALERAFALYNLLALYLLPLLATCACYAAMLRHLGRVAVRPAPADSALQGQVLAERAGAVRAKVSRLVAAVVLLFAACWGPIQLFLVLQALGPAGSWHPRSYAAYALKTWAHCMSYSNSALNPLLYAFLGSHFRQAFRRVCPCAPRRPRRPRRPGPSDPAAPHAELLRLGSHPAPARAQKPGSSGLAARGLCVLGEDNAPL
Muscarinic acetylcholine receptor M1 (Homo sapiens), sequence (P11229 whole entry, looked up): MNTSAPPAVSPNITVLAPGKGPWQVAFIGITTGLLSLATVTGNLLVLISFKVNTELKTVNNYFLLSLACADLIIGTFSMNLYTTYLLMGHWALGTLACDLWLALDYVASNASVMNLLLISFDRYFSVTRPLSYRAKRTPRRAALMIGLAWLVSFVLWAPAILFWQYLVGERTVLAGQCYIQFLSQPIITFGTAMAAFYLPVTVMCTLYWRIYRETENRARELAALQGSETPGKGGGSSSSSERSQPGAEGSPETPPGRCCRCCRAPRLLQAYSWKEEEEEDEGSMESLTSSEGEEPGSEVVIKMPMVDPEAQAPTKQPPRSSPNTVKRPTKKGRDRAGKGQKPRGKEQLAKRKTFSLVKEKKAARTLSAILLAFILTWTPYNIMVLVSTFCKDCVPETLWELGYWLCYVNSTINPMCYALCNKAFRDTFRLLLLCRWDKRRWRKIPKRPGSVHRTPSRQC

Row | Compound | Potency [1] | Potency [2] | Potency [3] | Potency [4] | Potency [5] | Potency [6] | Potency [7] | Potency [8] | Potency [9] | Potency [10] | Potency [11] | Potency [12] | Potency [13] | Potency [14] | Potency [15] | Potency [16] | Potency [17] | Potency [18] | Potency [19] | Potency [20]
1 | C=C(C)C(=O)OCC(CC)CCCC (configuration not stated) | inactive | inactive | inactive | inactive | inactive | inactive | inactive | inactive | inactive | inactive | inactive | inactive | inactive | inactive | inactive | inactive | inactive | inactive | – | –
2 | CCC(=O)O[C@H]1CC[C@H]2[C@@H]3CCC4=CC(=O)CC[C@]4(C)[C@H]3CC[C@]12C | inactive | inactive | inactive | inactive | inactive | inactive | inactive | inactive | inactive | inactive | inactive | 5.3 µM (active) and 4.6 µM (active) | – | – | – | inactive | inactive | inactive | inactive | –
3 | COc1cccc(C=O)c1 | inactive | inactive | inactive | inactive | inactive | inactive | inactive | inactive | inactive | inactive | inactive | inactive | inactive | inactive | – | inactive | inactive | inactive | – | inactive
4 | COP(=O)(NC(C)=O)SC (configuration not stated) | inactive | inactive | inactive | inactive | inactive | inactive | inactive | inactive | inactive | inactive | inactive | inactive | inactive | inactive | – | inactive | inactive | inactive | inactive | inactive
5 | O=C(NCNC(=O)NC1C(=O)NC(=O)N1CO)NC1C(=O)NC(=O)N1CO (configuration not stated) | inactive | inactive | inactive | inactive | inactive | inactive | inactive | inactive | inactive | inactive | – | inactive | inactive | inactive | inactive | inactive | inactive | inactive | – | inactive
6 | CCCCCCCCCCCCCC[P+](CCCCCC)(CCCCCC)CCCCCC | 7.73 µM (active) and 19.5 µM (active) and inactive | inactive | inactive | inactive | inactive | – | 14.5 µM (active) and 20.6 µM (active) and inactive | 16.3 µM (active) and 20.6 µM (active) and inactive | 7.29 µM (active) and 18.4 µM (active) | – | inactive | inactive | – | – | – | inactive | – | 12.2 µM (active) and 21.9 µM (active) and inactive | inactive | inactive
7 | COc1ccc(O)c(C(C)(C)C)c1 | inactive | 68.7 µM (active) | inactive | inactive | inactive | inactive | inactive | inactive | inactive | inactive | inactive | inactive | inactive | – | inactive | inactive | inactive | inactive | inactive | 23.7 µM (active) and inactive
8 | CCN(CC)C(=O)/C(Cl)=C(\C)OP(=O)(OC)OC | inactive | inactive | inactive | inactive | inactive | – | inactive | inactive | inactive | inactive | inactive | inactive | inactive | inactive | inactive | inactive | – | inactive | – | inactive
9 | CCCCCCCCCCCCCCCCCC(=O)O | inactive | 48.2 µM (active) and inactive | inactive | inactive | inactive | – | inactive | inactive | inactive | – | inactive | inactive | inactive | inactive | inactive | inactive | inactive | inactive | inactive | inactive
10 | CC(C)(c1ccccc1)c1ccc(O)c(C(C)(C)c2ccccc2)c1 | 13.6 µM (active) and 30.6 µM (active) | inactive and 7.7 µM (active) | inactive | inactive | inactive | inactive | 40.4 µM (active) and inactive | – | 14.3 µM (active) and 45.8 µM (active) | – | inactive | inactive | inactive | – | – | – | inactive | 54 µM (active) | – | inactive
11 | O=C(Nc1ccc(Br)cc1)c1cc(Br)cc(Br)c1O | 6.09 µM (active) and 6.11 µM (active) and 7.5 µM (active) | 54.3 µM (active) and 10.9 µM (active) and 13.3 µM (active) | inactive | inactive | inactive | inactive | inactive | – | inactive and 3.97 µM (active) | inactive | – | – | – | – | – | inactive | inactive | inactive | inactive | –
12 | O=S(=O)(Oc1ccc(Cl)cc1)c1ccc(Cl)cc1 | inactive | 27.7 µM (active) and inactive | inactive | inactive | inactive | – | inactive | inactive | inactive | – | inactive | inactive | inactive | inactive | inactive | inactive | inactive | inactive | inactive | inactive
13 | Clc1ccc(C(c2ccccc2Cl)C(Cl)(Cl)Cl)cc1 (configuration not stated) | 43.5 µM (active) | inactive | inactive | inactive | inactive | inactive | inactive | – | inactive | – | – | inactive | inactive | – | inactive | inactive | inactive | inactive | – | inactive
14 | O=[N+]([O-])c1ccccc1 | inactive | inactive | inactive | inactive | inactive | inactive | – | inactive | inactive | inactive | inactive | inactive | inactive | inactive | – | inactive | inactive | inactive | inactive | inactive
15 | CS(=O)(=O)NC(=O)c1cc(Oc2ccc(C(F)(F)F)cc2Cl)ccc1[N+](=O)[O-] | inactive | inactive | inactive | inactive | inactive | inactive | inactive | inactive | – | inactive | inactive | – | inactive | inactive | inactive | inactive | inactive | inactive | – | inactive
